Legend:
[1] = biological target: High affinity nerve growth factor receptor (Homo sapiens) (UniProt P04629); conditions: at 1 µM;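 also: each value is the mean percent inhibition of TRKA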
[2] = biological target: BDNF/NT-3 growth factors receptor (Homo sapiens) (UniProt Q16620); conditions: at 0.1 µM
[3] = biological target: BDNF/NT-3 growth factors receptor (Homo sapiens) (UniProt Q16620); conditions: at 1 µM
[4] = biological target: NT-3 growth factor receptor (Homo sapiens) (UniProt Q16288); conditions: at 0.1 µM
NT-3 growth factor receptor (Homo sapiens), sequence (Q16288 32-839 limits assumed): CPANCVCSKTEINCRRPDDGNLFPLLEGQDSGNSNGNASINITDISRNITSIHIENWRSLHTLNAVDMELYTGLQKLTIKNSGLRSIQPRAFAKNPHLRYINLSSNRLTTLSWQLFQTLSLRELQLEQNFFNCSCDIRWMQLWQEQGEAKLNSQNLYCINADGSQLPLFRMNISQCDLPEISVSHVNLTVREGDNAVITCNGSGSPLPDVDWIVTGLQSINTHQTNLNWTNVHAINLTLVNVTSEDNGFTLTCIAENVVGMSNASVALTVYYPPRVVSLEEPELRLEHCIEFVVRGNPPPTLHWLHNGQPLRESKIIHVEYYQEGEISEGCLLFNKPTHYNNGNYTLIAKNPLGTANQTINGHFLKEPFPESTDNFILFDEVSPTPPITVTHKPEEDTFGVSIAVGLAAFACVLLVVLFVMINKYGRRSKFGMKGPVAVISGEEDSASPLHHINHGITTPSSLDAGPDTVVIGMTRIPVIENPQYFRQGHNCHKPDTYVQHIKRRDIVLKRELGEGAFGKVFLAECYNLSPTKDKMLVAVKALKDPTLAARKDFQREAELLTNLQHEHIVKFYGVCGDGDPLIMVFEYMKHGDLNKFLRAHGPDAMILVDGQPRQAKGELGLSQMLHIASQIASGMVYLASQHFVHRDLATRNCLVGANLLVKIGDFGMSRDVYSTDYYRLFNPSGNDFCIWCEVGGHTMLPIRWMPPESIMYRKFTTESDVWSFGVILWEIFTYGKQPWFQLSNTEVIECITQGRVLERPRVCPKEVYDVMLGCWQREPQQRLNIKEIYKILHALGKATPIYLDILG

[5] = biological target: NT-3 growth factor receptor (Homo sapiens) (UniProt Q16288); conditions: at 1 µM
[6] = biological target: T1, Tyrosine-protein kinase TXK (Homo sapiens) (UniProt P42681); conditions: at 0.1 µM
T1 sequence (whole entry): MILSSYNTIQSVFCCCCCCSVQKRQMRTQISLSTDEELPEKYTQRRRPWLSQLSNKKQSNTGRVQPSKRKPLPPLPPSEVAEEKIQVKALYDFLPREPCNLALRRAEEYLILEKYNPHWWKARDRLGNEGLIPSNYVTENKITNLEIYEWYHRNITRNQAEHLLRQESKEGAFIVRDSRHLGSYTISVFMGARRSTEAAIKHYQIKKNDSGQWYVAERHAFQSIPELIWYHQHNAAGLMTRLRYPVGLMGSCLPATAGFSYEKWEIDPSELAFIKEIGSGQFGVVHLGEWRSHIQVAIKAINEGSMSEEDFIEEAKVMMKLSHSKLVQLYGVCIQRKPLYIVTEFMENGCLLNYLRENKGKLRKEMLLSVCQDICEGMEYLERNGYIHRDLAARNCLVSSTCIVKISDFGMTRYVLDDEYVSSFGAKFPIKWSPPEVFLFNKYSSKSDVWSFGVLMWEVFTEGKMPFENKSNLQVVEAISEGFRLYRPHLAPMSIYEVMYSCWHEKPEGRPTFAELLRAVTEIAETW

[7] = biological target: T1, Tyrosine-protein kinase TXK (Homo sapiens); conditions: at 1 µM
[8] = biological target: Non-receptor tyrosine-protein kinase TYK2 (Homo sapiens) (UniProt P29597); conditions: at 0.1 µM;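 also: each value is a mean of the inhibition readings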
[9] = biological target: T2, Dual specificity protein kinase TTK (Homo sapiens) (UniProt P33981); conditions: at 1 µM;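 also: reported figures are mean TTK inhibition at 1 µM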
T2 sequence (whole entry): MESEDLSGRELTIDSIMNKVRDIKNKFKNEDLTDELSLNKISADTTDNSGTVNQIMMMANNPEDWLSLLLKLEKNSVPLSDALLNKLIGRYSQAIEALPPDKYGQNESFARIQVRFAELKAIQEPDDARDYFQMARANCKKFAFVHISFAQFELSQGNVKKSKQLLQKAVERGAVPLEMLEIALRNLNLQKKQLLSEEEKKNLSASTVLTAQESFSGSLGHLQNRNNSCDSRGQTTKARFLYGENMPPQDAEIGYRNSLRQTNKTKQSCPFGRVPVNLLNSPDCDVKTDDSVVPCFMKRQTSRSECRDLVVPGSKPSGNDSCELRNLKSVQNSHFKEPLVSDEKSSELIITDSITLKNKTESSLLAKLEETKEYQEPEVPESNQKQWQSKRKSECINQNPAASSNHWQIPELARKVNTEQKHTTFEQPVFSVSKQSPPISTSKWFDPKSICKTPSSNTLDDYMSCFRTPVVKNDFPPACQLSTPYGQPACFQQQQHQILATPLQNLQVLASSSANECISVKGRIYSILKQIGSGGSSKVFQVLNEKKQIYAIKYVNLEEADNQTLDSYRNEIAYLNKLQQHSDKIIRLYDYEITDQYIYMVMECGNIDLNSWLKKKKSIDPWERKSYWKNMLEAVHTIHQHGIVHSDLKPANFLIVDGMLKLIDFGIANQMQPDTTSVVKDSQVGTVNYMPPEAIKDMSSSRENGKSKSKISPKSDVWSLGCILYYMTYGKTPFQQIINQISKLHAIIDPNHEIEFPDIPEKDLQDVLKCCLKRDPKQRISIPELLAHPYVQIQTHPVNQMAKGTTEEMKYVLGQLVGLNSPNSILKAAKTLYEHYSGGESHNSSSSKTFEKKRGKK

[10] = biological target: T3, Aurora kinase A (Homo sapiens) (UniProt O14965); conditions: at 0.1 µM
T3 sequence (whole entry): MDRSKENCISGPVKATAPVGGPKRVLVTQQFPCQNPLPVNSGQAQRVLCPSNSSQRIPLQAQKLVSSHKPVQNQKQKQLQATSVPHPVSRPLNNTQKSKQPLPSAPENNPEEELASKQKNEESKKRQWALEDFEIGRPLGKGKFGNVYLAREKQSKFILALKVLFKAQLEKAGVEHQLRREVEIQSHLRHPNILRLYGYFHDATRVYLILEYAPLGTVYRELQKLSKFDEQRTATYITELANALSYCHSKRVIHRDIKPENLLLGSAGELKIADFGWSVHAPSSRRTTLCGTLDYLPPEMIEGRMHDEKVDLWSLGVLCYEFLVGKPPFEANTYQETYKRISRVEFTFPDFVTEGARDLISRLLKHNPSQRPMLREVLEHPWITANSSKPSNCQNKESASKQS

[11] = biological target: T3, Aurora kinase A (Homo sapiens); conditions: at 1 µM
[12] = biological target: Aurora kinase B (Homo sapiens) (UniProt Q96GD4); conditions: at 0.1 µM
Aurora kinase B (Homo sapiens), sequence (Q96GD4 whole entry): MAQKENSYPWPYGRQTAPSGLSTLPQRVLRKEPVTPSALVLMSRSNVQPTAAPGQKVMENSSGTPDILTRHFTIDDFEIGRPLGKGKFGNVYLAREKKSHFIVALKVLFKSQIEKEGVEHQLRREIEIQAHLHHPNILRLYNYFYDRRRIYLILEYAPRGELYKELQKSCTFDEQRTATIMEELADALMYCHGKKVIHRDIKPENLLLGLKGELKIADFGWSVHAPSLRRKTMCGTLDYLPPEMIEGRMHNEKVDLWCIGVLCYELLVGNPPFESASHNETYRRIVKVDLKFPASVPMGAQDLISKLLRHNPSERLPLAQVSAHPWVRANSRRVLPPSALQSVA

[13] = biological target: Aurora kinase B (Homo sapiens) (UniProt Q96GD4); conditions: at 1 µM
[14] = biological target: T4, Aurora kinase C (Homo sapiens) (UniProt Q9UQB9); conditions: at 0.1 µM
T4 sequence (whole entry): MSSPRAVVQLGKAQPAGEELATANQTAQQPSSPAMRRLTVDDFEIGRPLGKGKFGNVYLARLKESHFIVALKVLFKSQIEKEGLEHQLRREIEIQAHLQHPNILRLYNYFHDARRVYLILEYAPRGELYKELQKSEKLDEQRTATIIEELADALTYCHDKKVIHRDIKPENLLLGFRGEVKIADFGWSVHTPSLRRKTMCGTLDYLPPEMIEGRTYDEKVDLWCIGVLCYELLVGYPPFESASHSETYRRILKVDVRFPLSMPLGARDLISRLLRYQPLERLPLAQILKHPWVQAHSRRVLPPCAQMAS

[15] = biological target: T4, Aurora kinase C (Homo sapiens); conditions: at 1 µM
[16] = biological target: Serine/threonine-protein kinase 10 (Homo sapiens) (UniProt O94804); conditions: at 0.1 µM
Serine/threonine-protein kinase 10 (Homo sapiens), sequence (O94804 whole entry, looked up): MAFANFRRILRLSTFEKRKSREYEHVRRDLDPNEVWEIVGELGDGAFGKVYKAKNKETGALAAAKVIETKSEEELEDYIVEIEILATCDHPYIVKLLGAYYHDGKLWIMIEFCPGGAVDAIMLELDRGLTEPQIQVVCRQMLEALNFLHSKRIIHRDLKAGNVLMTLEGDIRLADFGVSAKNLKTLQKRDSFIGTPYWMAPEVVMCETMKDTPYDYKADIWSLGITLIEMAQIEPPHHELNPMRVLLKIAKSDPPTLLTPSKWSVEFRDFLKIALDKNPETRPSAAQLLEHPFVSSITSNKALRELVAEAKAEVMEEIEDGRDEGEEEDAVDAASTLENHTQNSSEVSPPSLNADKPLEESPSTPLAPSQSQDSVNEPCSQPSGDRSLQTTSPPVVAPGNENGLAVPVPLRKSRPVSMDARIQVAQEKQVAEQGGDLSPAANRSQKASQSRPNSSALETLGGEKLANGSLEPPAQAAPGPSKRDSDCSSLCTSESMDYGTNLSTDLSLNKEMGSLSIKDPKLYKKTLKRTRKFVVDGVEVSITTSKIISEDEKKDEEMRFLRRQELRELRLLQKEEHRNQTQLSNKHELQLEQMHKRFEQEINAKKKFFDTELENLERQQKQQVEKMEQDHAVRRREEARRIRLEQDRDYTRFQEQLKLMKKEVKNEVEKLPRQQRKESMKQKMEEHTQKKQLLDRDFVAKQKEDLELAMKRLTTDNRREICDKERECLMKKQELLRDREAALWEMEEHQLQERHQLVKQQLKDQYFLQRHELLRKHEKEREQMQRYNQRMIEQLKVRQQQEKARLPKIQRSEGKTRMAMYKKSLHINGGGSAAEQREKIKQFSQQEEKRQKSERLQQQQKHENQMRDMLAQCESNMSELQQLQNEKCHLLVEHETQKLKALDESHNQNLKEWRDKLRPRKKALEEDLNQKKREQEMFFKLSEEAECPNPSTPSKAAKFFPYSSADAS

[17] = biological target: Serine/threonine-protein kinase 10 (Homo sapiens) (UniProt O94804); conditions: at 1 µM
[18] = biological target: T5, Mitogen-activated protein kinase kinase kinase kinase 2 (Homo sapiens) (UniProt Q12851); conditions: at 0.1 µM
T5 sequence (whole entry): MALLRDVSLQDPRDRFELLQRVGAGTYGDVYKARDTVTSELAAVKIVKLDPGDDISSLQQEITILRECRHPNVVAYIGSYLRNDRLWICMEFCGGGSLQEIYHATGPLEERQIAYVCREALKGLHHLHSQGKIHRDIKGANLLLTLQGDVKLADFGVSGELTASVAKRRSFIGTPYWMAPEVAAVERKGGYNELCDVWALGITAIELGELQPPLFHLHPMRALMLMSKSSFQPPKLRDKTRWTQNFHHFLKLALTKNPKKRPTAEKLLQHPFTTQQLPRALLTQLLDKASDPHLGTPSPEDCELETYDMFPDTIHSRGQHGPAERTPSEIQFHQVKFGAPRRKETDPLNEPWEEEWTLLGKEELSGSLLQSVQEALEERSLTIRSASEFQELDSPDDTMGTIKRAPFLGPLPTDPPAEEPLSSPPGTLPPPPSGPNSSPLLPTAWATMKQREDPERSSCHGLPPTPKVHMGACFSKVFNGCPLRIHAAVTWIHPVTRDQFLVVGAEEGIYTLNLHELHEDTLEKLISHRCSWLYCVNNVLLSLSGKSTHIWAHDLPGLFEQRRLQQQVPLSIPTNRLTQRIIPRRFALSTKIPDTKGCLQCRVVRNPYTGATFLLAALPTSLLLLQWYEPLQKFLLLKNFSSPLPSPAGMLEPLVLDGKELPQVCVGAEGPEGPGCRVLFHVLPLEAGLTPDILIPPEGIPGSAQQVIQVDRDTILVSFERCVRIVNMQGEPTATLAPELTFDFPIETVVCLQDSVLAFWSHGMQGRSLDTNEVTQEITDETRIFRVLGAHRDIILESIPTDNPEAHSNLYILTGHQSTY

[19] = biological target: T5, Mitogen-activated protein kinase kinase kinase kinase 2 (Homo sapiens); conditions: at 1 µM
[20] = biological target: Mitogen-activated protein kinase kinase kinase kinase 4 (Homo sapiens) (UniProt O95819); conditions: at 0.1 µM
Mitogen-activated protein kinase kinase kinase kinase 4 (Homo sapiens), sequence (O95819 2-1239 limits assumed): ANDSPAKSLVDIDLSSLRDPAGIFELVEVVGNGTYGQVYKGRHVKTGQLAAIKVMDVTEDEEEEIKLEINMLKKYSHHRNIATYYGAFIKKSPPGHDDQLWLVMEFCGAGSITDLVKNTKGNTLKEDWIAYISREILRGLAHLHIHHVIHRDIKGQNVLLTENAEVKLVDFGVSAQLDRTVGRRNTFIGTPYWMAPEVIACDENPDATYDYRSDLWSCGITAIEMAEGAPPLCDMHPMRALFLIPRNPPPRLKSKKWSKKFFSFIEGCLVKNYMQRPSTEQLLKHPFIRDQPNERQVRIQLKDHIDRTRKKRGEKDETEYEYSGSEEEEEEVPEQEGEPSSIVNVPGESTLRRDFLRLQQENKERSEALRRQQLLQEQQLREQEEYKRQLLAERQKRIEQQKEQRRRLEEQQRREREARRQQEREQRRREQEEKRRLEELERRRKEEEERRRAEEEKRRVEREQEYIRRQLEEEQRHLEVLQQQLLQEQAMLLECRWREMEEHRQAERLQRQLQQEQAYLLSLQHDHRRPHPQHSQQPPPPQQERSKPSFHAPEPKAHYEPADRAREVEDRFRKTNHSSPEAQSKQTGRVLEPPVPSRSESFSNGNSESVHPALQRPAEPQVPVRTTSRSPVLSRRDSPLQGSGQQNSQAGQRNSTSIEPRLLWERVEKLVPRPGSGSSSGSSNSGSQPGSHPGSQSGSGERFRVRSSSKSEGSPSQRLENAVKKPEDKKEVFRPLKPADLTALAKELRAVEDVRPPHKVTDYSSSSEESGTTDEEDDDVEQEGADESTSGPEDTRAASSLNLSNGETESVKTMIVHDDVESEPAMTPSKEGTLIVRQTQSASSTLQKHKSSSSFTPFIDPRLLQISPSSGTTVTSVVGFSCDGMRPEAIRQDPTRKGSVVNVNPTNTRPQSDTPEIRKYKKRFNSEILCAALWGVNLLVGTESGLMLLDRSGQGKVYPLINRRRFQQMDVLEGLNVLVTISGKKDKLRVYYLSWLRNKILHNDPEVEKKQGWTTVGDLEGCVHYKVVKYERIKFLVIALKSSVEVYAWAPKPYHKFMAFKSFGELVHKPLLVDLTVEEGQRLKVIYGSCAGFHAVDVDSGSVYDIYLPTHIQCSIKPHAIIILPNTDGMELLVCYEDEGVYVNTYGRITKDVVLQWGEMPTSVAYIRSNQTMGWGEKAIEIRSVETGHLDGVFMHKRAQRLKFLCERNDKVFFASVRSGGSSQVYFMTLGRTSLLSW

High affinity nerve growth factor receptor (Homo sapiens), sequence (P04629 33-796 limits assumed): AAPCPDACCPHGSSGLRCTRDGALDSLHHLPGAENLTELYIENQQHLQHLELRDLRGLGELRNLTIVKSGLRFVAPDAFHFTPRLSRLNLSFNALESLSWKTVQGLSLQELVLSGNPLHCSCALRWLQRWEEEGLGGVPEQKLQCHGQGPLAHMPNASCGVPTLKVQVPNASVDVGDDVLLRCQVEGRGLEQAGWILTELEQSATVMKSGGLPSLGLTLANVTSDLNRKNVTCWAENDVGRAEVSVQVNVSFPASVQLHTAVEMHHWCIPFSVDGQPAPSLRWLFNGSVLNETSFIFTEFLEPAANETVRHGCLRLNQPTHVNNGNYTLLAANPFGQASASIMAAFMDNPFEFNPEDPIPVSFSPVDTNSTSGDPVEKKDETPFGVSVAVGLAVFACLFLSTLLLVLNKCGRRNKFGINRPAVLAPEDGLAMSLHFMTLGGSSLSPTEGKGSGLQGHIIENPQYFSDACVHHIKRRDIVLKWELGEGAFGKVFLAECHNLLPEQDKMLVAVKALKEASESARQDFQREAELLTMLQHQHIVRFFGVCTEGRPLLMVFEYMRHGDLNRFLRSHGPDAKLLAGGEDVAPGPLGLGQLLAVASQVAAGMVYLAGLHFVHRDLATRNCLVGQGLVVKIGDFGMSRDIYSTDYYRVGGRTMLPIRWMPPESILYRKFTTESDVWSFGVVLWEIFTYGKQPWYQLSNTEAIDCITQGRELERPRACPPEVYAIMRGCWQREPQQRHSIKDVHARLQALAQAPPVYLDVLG
BDNF/NT-3 growth factors receptor (Homo sapiens), sequence (Q16620 32-822 limits assumed): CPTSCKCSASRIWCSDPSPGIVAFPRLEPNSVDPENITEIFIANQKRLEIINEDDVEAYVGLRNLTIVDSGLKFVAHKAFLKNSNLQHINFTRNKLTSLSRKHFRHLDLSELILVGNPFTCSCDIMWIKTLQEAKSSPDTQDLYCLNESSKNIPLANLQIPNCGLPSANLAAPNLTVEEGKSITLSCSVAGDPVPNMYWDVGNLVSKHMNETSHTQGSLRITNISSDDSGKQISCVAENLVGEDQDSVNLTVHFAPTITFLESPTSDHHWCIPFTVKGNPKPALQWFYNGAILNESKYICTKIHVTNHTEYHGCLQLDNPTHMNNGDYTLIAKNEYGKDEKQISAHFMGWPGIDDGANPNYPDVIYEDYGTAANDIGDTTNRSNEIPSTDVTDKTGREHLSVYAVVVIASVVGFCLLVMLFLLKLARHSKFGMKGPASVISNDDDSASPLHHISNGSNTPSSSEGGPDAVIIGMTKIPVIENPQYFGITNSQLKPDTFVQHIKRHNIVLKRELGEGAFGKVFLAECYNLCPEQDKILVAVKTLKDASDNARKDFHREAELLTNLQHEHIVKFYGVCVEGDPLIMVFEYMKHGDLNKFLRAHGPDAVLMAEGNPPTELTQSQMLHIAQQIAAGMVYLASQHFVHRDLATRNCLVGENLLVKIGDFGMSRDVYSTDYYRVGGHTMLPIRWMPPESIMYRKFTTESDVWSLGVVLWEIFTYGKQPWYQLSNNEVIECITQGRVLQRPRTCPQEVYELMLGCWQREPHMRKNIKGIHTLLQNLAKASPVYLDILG

SMILES	inhibition [1] [%]	inhibition [2] [%]	inhibition [3] [%]	inhibition [4] [%]	inhibition [5] [%]	inhibition [6] [%]	inhibition [7] [%]	inhibition [8] [%]	inhibition [9] [%]	inhibition [10] [%]	inhibition [11] [%]	inhibition [12] [%]	inhibition [13] [%]	inhibition [14] [%]	inhibition [15] [%]	inhibition [16] [%]	inhibition [17] [%]	inhibition [18] [%]	inhibition [19] [%]	inhibition [20] [%]
CCn1c(-c2nonc2N)nc2c(C#CC(C)(C)O)nc(OCCNC)cc21	6.23	3.15	3.59	1.5	2.5	3.81	2.46	-0.47	9.85	1.75	4.63	2.66	5.49	-0.74	3.76	5.14	8.89	0.49	3.15	3.57
Nc1ccc(C#Cc2cncnc2Nc2ccc(OCc3cccc(F)c3)c(Cl)c2)cc1	0.62	1.89	1.57	2.2	1.81	-1.58	2.93	0.67	6.25	2.18	0.03	3.38	1.27	0.25	2.24	5.13	6.55	0.2	1.98	2.07
Cc1ccc(C(=O)NC2CC2)cc1-c1ccc2[nH]ncc2c1	-1.16	-1.91	-0.53	-1.71	0.33	-2.22	0.71	0.52	-6.13	-3.2	-1.72	-2.69	-0.44	-3.29	0.5	-0.03	-1.42	-1.74	5.05	-2.51

Reference: ChEMBL document CHEMBL1961873, “Compounds: GSK PKIS; Assays: Nanosyn kinase panel” (2012)
